For 27 molecules, growth results are on record in PubChem BioAssay (NCI).

What all share (test): NCI-60 one-dose screen, 48 h (100 = growth as untreated, 0 = no growth, -100 = all killed)
Holding throughout (conditions): 10 µM unless noted

Experiment [1] concerns HCT-15 colon.
Experiment [2] has as its system HT29 colon.
Experiment [3] concerns SNB-75 CNS.
Experiment [4] deals with SNB-19 CNS.
Experiment [5] has as its system U251 CNS.
Experiment [6] relates to PC-3 prostate.
The subject of experiment [7] is SK-MEL-5 melanoma.
Experiment [8] has as its system UACC-62 melanoma.
The subject of experiment [9] is LOX IMVI melanoma.
In experiment [10] the test system is SK-MEL-28 melanoma.

About 83,000 compounds went through this panel and 20% of them were active in at least one assay; those are over-represented in the sample as a whole.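 Single-concentration screen, 48 h exposure, 96-well plates. Endpoint: percent growth. Below 10 = active.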 Unmarked numbers belong to inactive results. Activity calls are given as the source filed them.

In the case of `O=C(O)COc1ccc(F)cc1`, the growth in experiment [1] was 104%; in experiment [2], 93.8%; in experiment [3] it was 99.8%; in experiment [4], 99.8%; in experiment [5], 102%; in experiment [6], 96.2%. Besides, the growth was 102% in [7], 102% in [8], 99% in experiment [9] and 116% in experiment [10].

Consider `CO[C@H]1CC(c2ccc[nH]2)=N[C@]12O[C@@H](C)C[C@@H]1CCCCCCCc3ccc([nH]3)[C@H]12`, for which the growth is 10.4% in [1]; 12.3% in experiment [2]; 3.5% (active) in experiment [3]; 55.4% in experiment [4]; 19.7% in [5]; 42.2% in [6]. Also, the growth in experiment [7] is -38.4% (active); in experiment [8], -47.8% (active); in [9], -45.1% (active); in experiment [10], 38.6%.

`CCN1C(=O)N(CC)C2C1NC(=S)N2/N=C/C=C/c1ccccc1` (stereo not given): the growth in experiment [1] is 12.4%; in [2], 3.6% (active); in experiment [3], 42.2%; in [4] it was 19.5%; in [5], 15.5%; in [6], 20.6%. The growth in experiment [7] is -30% (active); in experiment [8], 23%; in [9], 14.3%; in experiment [10] it was 61%.

Consider `CNC(=O)c1cc(Oc2ccc3nc(NC(=O)NC(C)C)sc3c2)ccn1`, for which the growth in [1] was 55.9%; in [2] it was 33.3%; in experiment [3], 93.9%; in [4], 82.3%; in [5], 51.6%; in [6], 70.1%. Further, the growth in [7] was 65.3%; in [8] it was 68.6%; in experiment [9], 68.8%; in experiment [10] it was 85.8%.

Consider `C#Cc1cccc(Nc2nc(Cl)nc3cc(NC(=O)CCl)ccc23)c1`, for which the growth in experiment [1] was -77.7% (active); in [2] it was -37.8% (active); in experiment [3] it was -97.5% (active); in experiment [4] it was -77.1% (active); in experiment [5], -81.8% (active); in experiment [6], -85.6% (active). For the same molecule, the growth in experiment [7] was -90.9% (active); in experiment [8], -80.5% (active); in [9], -77.3% (active); in [10] it was -94.4% (active).

On to `N=C(N)c1ccc(-c2ccc(-c3ccc(Cl)cc3Cl)s2)nc1`, for which the growth is -15.2% (active) in experiment [1]; 4.27% (active) in [2]; 92.4% in [3]; 56.3% in experiment [4]; -10.6% (active) in experiment [5]; 73.2% in [6]. In addition, the growth in [7] was 97.7%; in [8], 103%; in experiment [9] it was -67.9% (active); in experiment [10], 116%.

As for `CC/C(=C(/c1ccc(Cl)cc1)c1ccc(OCCN2CCCC2)cc1)c1ccccc1`, the growth is 6.41% (active) in [1]; -25.4% (active) in [2]; 96.3% in [3]; 60.6% in experiment [4]; 32.1% in [5]; 40.4% in experiment [6]. Also, the growth in experiment [7] was 22.4%; in experiment [8] it was 79.2%; in [9], 32.4%; in experiment [10] it was 76.9%.

In the case of `CC1=NC(=S)NC(c2ccccc2)/C1=C1/CC(c2ccccc2O)NN1` (stereo not given), the growth is 97.3% in experiment [1]; 105% in [2]; 80.7% in [3]; 94.2% in experiment [4]; 103% in experiment [5]; 95% in experiment [6]. In addition, the growth was 102% in experiment [7], 97.8% in [8], 101% in experiment [9] and 104% in [10].

Consider `NS(=O)(=O)Oc1cccc(-c2nc3sccn3c2-c2ccccc2)c1`, for which the growth is 29% in [1]; 27% in experiment [2]; -9.42% (active) in experiment [3]; 51.1% in [4]; 36.3% in experiment [5]; 72.4% in experiment [6]. Also, the growth in experiment [7] was 32.3%; in experiment [8], 36.3%; in [9], 49.5%; in [10] it was 60.4%.

Consider `COc1ccc(S(=O)(=O)NC2c3ccccc3CC2O)cc1OC` (stereo not given), for which the growth in [1] was 102%; in [2], 107%; in [3], 80.1%; in [4] it was 98.6%; in experiment [5] it was 102%; in experiment [6] it was 97.8%. Besides, the growth in experiment [7] was 103%; in [8] it was 96.2%; in [9], 102%; in experiment [10] it was 114%.

Turning to `O=C1NC(=O)C(=Cc2cc(-c3ccc(Cl)cc3)n(-c3ccccc3)n2)C(=O)N1`, the growth in experiment [1] was 89.4%; in experiment [2] it was 112%; in experiment [3], 92.4%; in experiment [4], 87.3%; in experiment [5], 96.7%; in experiment [6], 100%. Besides, the growth in [7] is 96.6%; in experiment [8], 90.5%; in experiment [9] it was 104%; in [10], 98.5%.

Consider `CCCCCCCCNC(=O)[C@@H](N)CSCOC(C)=O`, for which the growth in [1] is 99.5%; in experiment [2], 89.4%; in experiment [3], -17.3% (active); in experiment [4] it was 90.8%; in experiment [5], 102%; in experiment [6], 75.9%. Besides, the growth is 48.7% in experiment [7], 70% in [8], 44.4% in experiment [9] and 99.6% in experiment [10].

For `C=CCNc1ccc2c3c(cccc13)C(=O)N(CC=C)C2=O`, the growth was 97.4% in experiment [1]; 105% in experiment [2]; 90.4% in experiment [3]; 100% in [4]; 103% in [5]; 69.3% in experiment [6]. Besides, the growth in experiment [7] was 88.9%; in experiment [8] it was 75.8%; in experiment [9], 92%; in experiment [10] it was 103%.

For the molecule `CCCN1C2CCC1/C(=C\c1ccc(OC)cc1)C(=O)/C2=C/c1ccc(OC)cc1`, the growth in [1] is 71.1%; in experiment [2], 58%; in experiment [3], 84.9%; in experiment [4] it was 86.7%; in experiment [5] it was 70.3%; in experiment [6] it was 64%. The growth in experiment [7] was 64.1%; in experiment [8] it was 49.7%; in [9] it was 74.8%; in experiment [10], 82.7%.

`COC(=O)[C@H]1Cc2c([nH]c3ccccc23)[C@H](c2ccc3c(c2)OCO3)N1`: the growth in experiment [1] was 100%; in [2] it was 106%; in experiment [3], 74.8%; in [4], 96.4%; in experiment [5] it was 96.8%; in [6], 93.2%. In addition, the growth in [7] was 101%; in experiment [8] it was 88.1%; in experiment [9], 93.6%; in [10] it was 108%.

Consider `COc1c(O[C@@H]2OC(CO)[C@H](O)[C@H](O)C2O)cc2oc3cc(O)c(CC=C(C)C)c(O)c3c(=O)c2c1CC=C(C)C` (stereo not given in full), for which the growth is 97.9% in experiment [1]; 93.6% in experiment [2]; 93.9% in experiment [3]; 96.1% in [4]; 77.9% in [5]; 73.8% in experiment [6]. Also, the growth is 97.8% in [7], 83.8% in [8], 85.2% in experiment [9] and 106% in [10].

With `O=c1n(C2OC(CO)C(O)C2O)ccc2nccn12` (stereo not given), the growth in [1] was 105%; in [2], 108%; in [3], 95.5%; in [4], 114%; in experiment [5], 99%; in [6] it was 104%. Further, the growth is 114% in experiment [7], 111% in experiment [8], 111% in experiment [9] and 113% in experiment [10].

For the molecule `Cc1c(CC(=O)Nc2ccccc2)nnn1-c1ccccc1`, the growth is 101% in experiment [1]; 111% in [2]; 104% in experiment [3]; 102% in [4]; 102% in experiment [5]; 104% in experiment [6]. Also, the growth in [7] is 101%; in [8], 97.7%; in experiment [9], 97.7%; in experiment [10], 112%.

Turning to `CN(C)c1ccc(/C=N/NC(=O)CSc2nc3sc4c(c3c(=O)n2-c2ccccc2)CCCCC4)cc1`, the growth in [1] was 43.8%; in experiment [2], 45.8%; in experiment [3], -2.33% (active); in experiment [4], 48.8%; in [5], 5.23% (active); in experiment [6], -23.4% (active). Also, the growth in [7] was 46.2%; in [8], 8.03% (active); in [9] it was 37.1%; in experiment [10], 47.4%.

Consider `N#CC1=C(N)Oc2c(ccc3cccnc23)C1c1ccccc1` (stereo not given), for which the growth in experiment [1] was 28%; in experiment [2] it was 12.6%; in [3], -6.14% (active); in experiment [4], 52.7%; in [5], 23.1%; in experiment [6] it was 22.8%. The growth in experiment [7] is 6.58% (active); in experiment [8], 47.2%; in [9], 33.7%; in [10] it was 49.4%.

On to `COc1ccc(-c2cc(-c3ccc(Cl)cc3)c(C#N)c(=O)n2CCCCC(=O)NO)cc1`, for which the growth was 20.9% in experiment [1]; 83.9% in experiment [2]; 76.7% in [3]; 78% in [4]; 69.7% in experiment [5]; 70.6% in experiment [6]. Moreover, the growth in [7] was 39.1%; in experiment [8], 87.1%; in [9] it was -14.3% (active); in [10] it was 79.3%.

Consider `Nc1ccc(N)c2c1C(=O)c1cccc([N+](=O)[O-])c1C2=O`, for which the growth in experiment [1] is 27.7%; in experiment [2], 44.7%; in experiment [3], 22.6%; in experiment [4], 26.2%; in experiment [5], 33.7%; in experiment [6], 49.3%. Moreover, the growth in experiment [7] is 23.8%; in experiment [8], 5.05% (active); in experiment [9], 22.4%; in experiment [10], 102%.

Turning to `O=C(CNc1ncco1)Nc1ccc(S(=O)(=O)c2ccc(NC(=O)CNc3ncco3)cc2)cc1`, the growth is -49.6% (active) in [1]; -93.2% (active) in experiment [2]; 42.1% in experiment [3]; 19.7% in experiment [4]; -92.1% (active) in experiment [5]; 40.1% in experiment [6]. The growth in experiment [7] is -60.4% (active); in experiment [8], -19.9% (active); in experiment [9], -81.8% (active); in [10] it was 58.1%.

Regarding `CN1CCN(Cc2ccc(NC(=O)c3cncc(C#Cc4cnc(N)c5ncccc45)c3)cc2Cl)CC1`, the growth in experiment [1] is 63.8%; in experiment [2], 52.4%; in [3] it was 105%; in experiment [4], 106%; in experiment [5], -64.6% (active); in experiment [6], 91.6%. The growth was 78.4% in [7], 98.5% in [8], 86.5% in experiment [9] and 45.1% in [10].

On to `N#Cc1c(-c2ccc(Cl)cc2)nc(NN=Cc2cccc(Cl)c2)nc1N1CCOCC1`, for which the growth in experiment [1] is 35.4%; in experiment [2], 40.4%; in [3] it was 80.1%; in [4], 104%; in experiment [5], 78.9%; in [6], 73.5%. Further, the growth in experiment [7] was 92.5%; in experiment [8] it was 98.1%; in experiment [9], 85.5%; in experiment [10], 106%.

In the case of `COCCn1cc(-c2nc(-c3cc4cccnc4n3C)cs2)c2cc(OC)ccc21`, the growth in [1] is 32.1%; in experiment [2], 48.2%; in [3], 47.7%; in [4], 87.4%; in experiment [5], 59%; in experiment [6] it was 16.1%. Besides, the growth in experiment [7] is 26.7%; in experiment [8], 61.7%; in [9], 38.2%; in experiment [10], 88.3%.

Consider `CCN1CCN(c2nc(NNC(=O)c3ccc(OC)cc3)nc(N3CCN(C(c4ccccc4)c4ccccc4)CC3)n2)CC1`, for which the growth in [1] is 22.2%; in experiment [2], 15.6%; in experiment [3], 45.9%; in experiment [4], 78.3%; in [5], 39.5%; in [6], 30.2%. Further, the growth was -74.4% (active) in experiment [7], 68.3% in experiment [8], 1.43% (active) in experiment [9] and 64.1% in [10].
